Assay results reported in PubChem BioAssay AID1159580 (chemical genetic matrix, 2015).
Values joined by “and” are separate entries in the source; they are usually repeats but may differ in a detail not shown here. Equal entries are not always repeated. Out of some 5,500 compounds screened, about 2,000 (36%) were called active. Another 18% or so got no clear call; they are omitted. Cut-off read from the data, not from the text of the source: active = normalized growth mostly below about 0.91 (no sharp cut-off); inconclusive = no clear call, values can overlap the other calls; inactive = mostly above about 0.92. The list shows a part of the results.

Test: chemical genetic growth profiling, strain panel (AID 1159580);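 note: tested at 20 µM; growth read once vehicle control cultures reached saturation at 30 °C; 1 = growth at the plate median or of vehicle wells; lower values mean less growth of the strain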
Conditions: S. cerevisiae deletion strains, growth OD

Measured: normalized growth

COC(=O)C[C@H]1C2(C)CC34OC5(C)O[C@@]6([C@H](OC(C)=O)C(OC(C)=O)[C@]7(C)C(/C(=C(/O)C(C)C)C(=O)O[C@H]7c7ccoc7)[C@@]6(O5)[C@H](OC(C)=O)[C@@]3(O)C2OC(=O)C(C)C)[C@]14C (stereo partly drawn)
inactive: locus YAL021C, strain ccr4, active compounds read low 1.01 | locus YAL026C, strain drs2, active compounds read low 0.995 | locus YAL030W, strain snc1, active compounds read low 0.997 | locus YBL061C, strain skt5, active compounds read low 1.01 | locus YBR009C, strain hhf1, active compounds read low 1.01 | locus YBR021W, strain FUR4, active compounds read low 1.06 | locus YBR023C, strain chs3, active compounds read low 1 | locus YBR171W, strain sec66, active compounds read low 0.994 | locus YBR229C, strain ROT2, active compounds read low 0.955 | locus YBR231C, strain swc5, active compounds read low 1 | locus YBR279W, strain paf1, active compounds read low 0.996 | locus YCL011C, strain gbp2, active compounds read low 0.989 | locus YCL016C, strain dcc1, active compounds read low 1.02 | locus YCL029C, strain bik1, active compounds read low 1.01 | locus YCL061C, strain MRC1, active compounds read low 1 | locus YCL069W, strain vba3, active compounds read low 0.998 | locus YCR088W, strain abp1, active compounds read low 0.992 | locus YDL005C, strain med2, active compounds read low 0.982 | locus YDL035C, strain GPR1, active compounds read low 0.976 | locus YDL040C, strain nat1, active compounds read low 0.978 | locus YDL074C, strain BRE1, active compounds read low 0.986 | locus YDL101C, strain DUN1, active compounds read low 1 | locus YDL134C, strain PPH21, active compounds read low 1.02 | locus YDL185W, strain tfp1, active compounds read low 0.956 | locus YDL192W, strain arf1, active compounds read low 0.986 | locus YDR001C, strain nth1, active compounds read low 1 | locus YDR069C, strain doa4, active compounds read low 1 | locus YDR101C, strain arx1, active compounds read low 1 | locus YDR137W, strain rgp1, active compounds read low 0.953 | locus YDR159W, strain sac3, active compounds read low 0.975 | locus YDR162C, strain NBP2, active compounds read low 0.973 | locus YDR195W, strain ref2 0.959 | locus YDR297W, strain sur2, active compounds read low 1.02 | locus YDR318W, strain mcm21, active compounds read low 0.994 | locus YDR334W, strain swr1, active compounds read low 0.991 | locus YDR335W, strain msn5, active compounds read low 0.993 | locus YDR388W, active compounds read low 0.994 | locus YDR392W, strain spt3, active compounds read low 1.05 | locus YDR502C, strain sam2, active compounds read low 1.03 | locus YEL003W, strain gim4, active compounds read low 0.995 | locus YEL037C, strain rad23, active compounds read low 0.997 | locus YEL061C, strain CIN8 (second series), active compounds read low 0.994 | locus YEL061C, strain CIN8, active compounds read low 1 | locus YER015W, strain faa2, active compounds read low 1.01 | locus YER016W, strain bim1, active compounds read low 0.981 | locus YER110C, active compounds read low 0.992 | locus YER111C, strain swi4, active compounds read low 0.985 | locus YER155C, strain BEM2 (second series), active compounds read low 1.01 | locus YER155C, strain BEM2, active compounds read low 1.01 | locus YER167W, strain BCK2, active compounds read low 0.99 | locus YFR010W, strain ubp6, active compounds read low 0.982 | locus YGL078C, strain dbp3, active compounds read low 0.98 | locus YGL086W, strain mad1, active compounds read low 1.01 | locus YGL167C, strain pmr1, active compounds read low 0.995 | locus YGL173C, strain kem1, active compounds read low 0.997 | locus YGL227W, strain vid30, active compounds read low 0.987 | locus YGL240W, strain doc1, active compounds read low 0.975 | locus YGL248W, strain PDE1, active compounds read low 0.997 | locus YGL253W, strain hxk2, active compounds read low 0.975 | locus YGR078C, strain PAC10, active compounds read low 1 | locus YGR135W, strain pre9, active compounds read low 1.06 | locus YGR252W, strain gcn5, active compounds read low 1.04 | locus YHR013C, strain ard1, active compounds read low 1 | locus YHR027C, strain rpn1, active compounds read low 1.02 | locus YHR030C, strain SLT2, active compounds read low 0.947 | locus YHR079C, strain IRE1 (second series), active compounds read low 0.997 | locus YHR079C, strain IRE1, active compounds read low 0.983 | locus YHR094C, strain hxt1, active compounds read low 0.998 | locus YHR129C, strain ARP1, active compounds read low 1 | locus YHR142W, strain chs7, active compounds read low 1 | locus YHR200W, strain rpn10, active compounds read low 0.996 | locus YIL066C, strain RNR3, active compounds read low 0.963 | locus YIL073C, strain SPO22, active compounds read low 0.966 | locus YIL125W, strain kgd1, active compounds read low 1 | locus YIR030C, strain dcg1, active compounds read low 1 | locus YJL092W, strain hpr5, active compounds read low 0.997 | locus YJL095W, strain BCK1 (second series), active compounds read low 1 | locus YJL095W, strain BCK1, active compounds read low 1.02 and 0.966 | locus YJL115W, strain asf1, active compounds read low 0.989 | locus YJL129C, strain trk1, active compounds read low 0.975 | locus YJL134W, strain LCB3, active compounds read low 0.994 | locus YJL154C, strain vps35, active compounds read low 1 | locus YJL164C, strain tpk1, active compounds read low 1.01 | locus YJL166W, strain qcr8, active compounds read low 0.983 | locus YJL168C, strain set2, active compounds read low 1.01 | locus YJL187C, strain SWE1 (second series), active compounds read low 1.01 | locus YJL187C, strain SWE1, active compounds read low 1.01 | locus YJR066W, strain TOR1, active compounds read low 0.928 | locus YJR075W, strain HOC1, active compounds read low 1.02 | locus YKL009W, strain mrt4, active compounds read low 0.979 | locus YKL068W, active compounds read low 0.986 | locus YKL160W, strain elf1, active compounds read low 1.01 | locus YKR001C, strain vps1, active compounds read low 1 | locus YKR026C, strain gcn3, active compounds read low 0.995 | locus YKR091W, strain srl3, active compounds read low 0.996 | locus YLL001W, strain dnm1, active compounds read low 1.02 | locus YLL026W, active compounds read low 0.987 | locus YLL041C, strain sdh2, active compounds read low 0.988 | locus YLR027C, strain aat2, active compounds read low 1 | locus YLR039C, strain RIC1, active compounds read low 0.863 | locus YLR058C, strain SHM2, active compounds read low 0.987 | locus YLR102C, strain apc9, active compounds read low 1 | locus YLR113W, strain HOG1, active compounds read low 1.01 | locus YLR221C, strain rsa3, active compounds read low 0.992 | locus YLR258W, strain gsy2, active compounds read low 1.01 | locus YLR262C, strain YPT6 (second series), active compounds read low 0.924 | locus YLR268W, strain sec22, active compounds read low 0.986 | locus YLR320W, strain mms22, active compounds read low 0.988 | locus YLR342W, strain FKS1, active compounds read low 0.996 | locus YLR357W, strain rsc2, active compounds read low 0.997 | locus YLR370C, strain arc18, active compounds read low 0.99 | locus YLR371W, strain rom2, active compounds read low 0.99 | locus YLR384C, strain iki3, active compounds read low 0.994 | locus YLR418C, strain cdc73, active compounds read low 1.07 | locus YML016C, strain PPZ1, active compounds read low 0.995 | locus YML032C, strain rad52, active compounds read low 0.982 | locus YML120C, strain ndi1, active compounds read low 0.995 | locus YML124C, strain tub3, active compounds read low 1.01 | locus YMR058W, strain fet3, active compounds read low 1.01 | locus YMR078C, strain ctf18, active compounds read low 0.998 | locus YMR125W, strain sto1, active compounds read low 1.01 | locus YMR129W, active compounds read low 0.997 | locus YMR205C, strain PFK2, active compounds read low 0.992 | locus YMR223W, strain ubp8, active compounds read low 1.02 | locus YMR231W, strain pep5, active compounds read low 0.957 | locus YMR263W, strain SAP30, active compounds read low 0.992 | locus YMR307W, strain GAS1, active compounds read low 0.926 | locus YNL067W, strain RPL9B, active compounds read low 1.02 | locus YNL071W, strain lat1, active compounds read low 0.998 | locus YNL153C, strain GIM3, active compounds read low 1.02 | locus YNL183C, strain NPR1, active compounds read low 0.954 | locus YNL209W, strain ssb2, active compounds read low 0.994 | locus YNL233W, strain BNI4, active compounds read low 1.04 | locus YNL248C, strain rpa49, active compounds read low 0.989 | locus YNL250W, strain rad50, active compounds read low 0.987 | locus YNL271C, strain bni1, active compounds read low 0.999 | locus YNL298W, strain CLA4, active compounds read low 0.994 | locus YNL307C, strain MCK1, active compounds read low 1.01 | locus YNL322C, strain KRE1 (second series), active compounds read low 0.982 | locus YNR049C, strain mso1, active compounds read low 0.994 | locus YNR052C, strain pop2, active compounds read low 1.02 | locus YOL012C, strain htz1 1.3 | locus YOL147C, strain pex11, active compounds read low 1.01 | locus YOR001W, strain rrp6, active compounds read low 0.947 | locus YOR061W, strain CKA2, active compounds read low 0.962 | locus YOR069W, strain VPS5, active compounds read low 1 | locus YOR070C, strain gyp1, active compounds read low 0.987 | locus YOR080W, strain dia2, active compounds read low 0.977 | locus YOR083W, strain WHI5, active compounds read low 1.02 | locus YOR106W, strain vam3, active compounds read low 1.01 | locus YOR136W, strain idh2, active compounds read low 1 | locus YOR144C, strain elg1, active compounds read low 1 | locus YOR184W, strain ser1, active compounds read low 0.987 | locus YOR231W, strain MKK1, active compounds read low 0.981 | locus YOR265W, strain rbl2, active compounds read low 0.994 | locus YOR270C, strain vph1, active compounds read low 0.87 | locus YOR290C, strain snf2, active compounds read low 0.979 | locus YOR316C, strain cot1, active compounds read low 1.01 | locus YPL051W, strain arl3, active compounds read low 0.999 | locus YPL078C, strain atp4, active compounds read low 1.01 | locus YPL106C, strain sse1, active compounds read low 1.06 | locus YPL240C, strain hsp82, active compounds read low 0.99 | locus YPL256C, strain CLN2, active compounds read low 0.98 | locus YPR119W, strain clb2, active compounds read low 0.997 | locus YPR141C, strain kar3, active compounds read low 0.969 | locus YPR163C, strain tif3, active compounds read low 1.01 | locus YPR167C, strain met16, active compounds read low 0.993 | strain wtn01, active compounds read low 1
